HT1080 IDH1KD tx = HT-1080 IDH1 knockdown cell toxicity (counter line). AID 686971. HT-1080 IDH1 knockdown viability, ATP luminescence, 48 h. Potency, µM (top dose mostly 46.1 µM), for the others: at the highest dose activity, negative = toxicity, most hits filed as cytotoxic. 2% of 360,000 active;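 note: potency is the fitted concentration of half-maximal effect; 0% = DMSO wells and -100% = cell-free medium wells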
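After a 2 h attachment period, IDH1KD HT-1080 cells took pin-transferred compound for 48 h at 37 °C; ATP-based luminescence after 10 min room-temperature reagent incubation reported viability.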
12-LOX inh = blocks human arachidonate 12S-lipoxygenase | P18054 | purified 12hLO, xylenol orange hydroperoxide absorbance | Potency, µM (top dose mostly 108 µM), for inactives: top-dose activity change, negative = inhibition, actives largely listed as inhibitors | 1.1% of 580,000 active | AID 1671190; note: potency is the fitted concentration of half-maximal effect
Target sequence (P18054 whole entry, looked up): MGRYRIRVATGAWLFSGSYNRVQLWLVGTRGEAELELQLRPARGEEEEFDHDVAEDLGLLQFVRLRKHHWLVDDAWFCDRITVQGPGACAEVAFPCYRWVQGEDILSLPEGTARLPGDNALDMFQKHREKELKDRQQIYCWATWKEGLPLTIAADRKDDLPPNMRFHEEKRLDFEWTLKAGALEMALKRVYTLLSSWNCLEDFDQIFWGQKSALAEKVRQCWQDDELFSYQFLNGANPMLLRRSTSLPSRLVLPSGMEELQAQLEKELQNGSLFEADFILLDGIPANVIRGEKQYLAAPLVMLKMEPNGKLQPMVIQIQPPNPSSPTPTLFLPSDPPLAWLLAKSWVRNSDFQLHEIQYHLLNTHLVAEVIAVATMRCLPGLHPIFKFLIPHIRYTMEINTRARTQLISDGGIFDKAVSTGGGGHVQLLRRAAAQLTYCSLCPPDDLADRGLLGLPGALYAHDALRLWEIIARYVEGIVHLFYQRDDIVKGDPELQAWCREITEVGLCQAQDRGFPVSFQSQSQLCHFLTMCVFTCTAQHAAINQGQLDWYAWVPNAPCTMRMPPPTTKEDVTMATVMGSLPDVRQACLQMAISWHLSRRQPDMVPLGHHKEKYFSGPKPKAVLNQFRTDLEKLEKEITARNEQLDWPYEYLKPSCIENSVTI
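Purified human 12hLO (150 nM final) in 25 mM Hepes, 0.01% Triton X-100, pH 7.0 was preincubated 15 min at room temperature with compound. Then 40 uM arachidonic acid was added, 30 min. Hydroperoxide was read by Fe-XO absorbance ratio 573/405 nm.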
TDP1 cell noCPT = qHTS for Inhibitors of human tyrosyl-DNA phosphodiesterase 1 (TDP1): qHTS in cells in absence of CPT | DT40 Tdp1-/- hTDP1 cells, no CPT, ATP luminescence, 48 h | AID 686978, 2013 | 15% of 420,000 active | Potency, µM (doses to about 46.2 µM), without a hit: at the highest dose activity change, negative = growth inhibition, actives largely listed as inhibitors; note: potency is the fitted concentration of half-maximal effect; nearly all actives have a fitted effect of over 55% in size
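No-CPT arm: Tdp1-/-;hTDP1 DT40 cells (400/well) plus compounds, incubated ≥48 hr at 37 °C. Readout CellTiter-Glo luminescence.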
HT1080-NT tox = kills 2HG-producing HT-1080-NT fibrosarcoma cells; HT-1080-NT fibrosarcoma viability, CellTiter-Glo ATP luminescence, 48 h; 1.6% of 360,000 active; Potency, µM (top dose mostly 46.1 µM), inactives show top-dose activity, negative = less viability, usual class: cytotoxic; AID 686970;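 note: NT is the 2HG producing partner of a matched IDH1 knockdown line; potency is the fitted concentration of half-maximal effect; 0% = DMSO-treated cells and -100% = media-only wells without cells; nearly all actives have a fitted effect of over 55% in size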
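A 48-hour cytotoxicity screen used HT-1080-NT cells plated 2 hours before compound delivery. ATP-based CellTiter-Glo luminescence measured viability, normalized to DMSO and no-cell controls.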
IL1B secr inh = inflammasome signaling inhibition, IL-1 beta readout. THP-1 LPS/ATP IL-1B secretion, AlphaLISA, 16 h; stronger effect = lower value. activity change, % at 57.5 µM. 4.7% of 360,000 active; in the data active = activity change below about -50%; inconclusive = mostly about -30% to -49%
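THP-1 cells pretreated 1 hr with compounds (up to 57.5 uM final), then stimulated with LPS (250 ng/mL final) plus ATP (1.25 mM final); secreted IL-1B measured by AlphaLISA after 16 hr, decreased signal indicating inhibition.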
TDP1 cell CPT = DT40-hTDP1 cell growth loss with CPT | chicken DT40 Tdp1-/-;hTDP1 cells + 20 nM CPT, ATP luminescence, 48 h | Potency, µM (doses to about 46.2 µM), inactives show at the highest dose activity change, negative = growth inhibition, usual class: inhibitors | 12% of 420,000 active; note: potency is the fitted concentration of half-maximal effect; nearly all actives have a fitted effect of over 55% in size
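Chicken DT40 Tdp1-/- cells complemented with human TDP1, 400 cells/well, exposed to compounds plus 20 nM camptothecin for at least 48 h at 37 C; viability read as ATP content by CellTiter-Glo luminescence.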
An asterisk follows results filed as active; i = inactive; ? = inconclusive; nt = no result shown. The full list was thinned out, with hits kept by preference. Unless noted, calls come from the whole dose curve; as a rule, active = well fitted curve in the direction sought with a large enough effect; inconclusive = small, poorly fitted or top-dose-only effect, or another doubt; inactive = no such curve, though single readings can be large; an effect the other way counts as inactive or inconclusive. Unless noted, % is set by controls: 0 for no effect and ±100 for the full control effect.

SMILES | HT1080 IDH1KD tx | 12-LOX inh | TDP1 cell noCPT | HT1080-NT tox | IL1B secr inh | TDP1 cell CPT
COc1ccc(-c2csc(N(CCc3ccc(OC)c(OC)c3)C(=O)COc3ccccc3)n2)cc1 | 12% | 0% | 16µM* | 5% | 7 | ?
CCOc1ccc(Nc2nc(N)nc(CN3CCN(c4ccccc4F)CC3)n2)cc1 | -16% | 1% | 18µM* | -1% | -8 | -10%
O=c1cc(CNCc2nc(-c3ncccn3)no2)[nH]c2ccc(F)cc12 | nt | 64% | nt | nt | nt | nt
CCCC12CN3CC(CCC)(CN(C1)C3c1ccc(OC(C)C)cc1)C2=O (stereo not drawn) | nt | -16% | 16µM* | nt | nt | ?
CCn1c(C(=O)N2CCC(C(=O)NCCc3ccc(C)cc3)CC2)cc2sccc21 | nt | -6% | 21µM* | nt | nt | 16µM*
COC(=O)c1ccc(NC(=O)C2=C(c3ccccc3)S(=O)(=O)CCO2)cc1 | nt | -2% | nt | nt | nt | nt
Cc1cccc(OCC(=O)Nc2ccc(NC(=O)c3ccccc3)cc2)c1 | 11% | -13% | -1% | 7% | 10 | 6%
O=C(COc1ccc(Cl)cc1Cl)NNC(=S)Nc1ccc(F)cc1 | -4% | ? | -17% | -11% | -3 | -25%
CCc1ccc(/C=C2\SC(=S)N(CCCC(=O)N3CCCC3)C2=O)cc1 | 2% | -17% | ? | 1% | -29 | ?
CCOc1cc(C(=O)Nc2ccc3nc(N4CCN(C)CC4)cc(C)c3c2)cc(OCC)c1OCC | nt | -22% | 4.6µM* | nt | nt | 18µM*
O=C(C1COc2ccccc2O1)N1CCN(Cc2cc(=O)oc3cc(O)ccc23)CC1 (stereo not drawn) | nt | 0% | nt | nt | nt | nt
Cc1nc(C(F)(F)F)ccc1C(=O)N1CCC1(C)C(=O)NS(=O)(=O)c1cccc(Cl)c1 (stereo not drawn) | ? | ? | -2% | 16% | 13 | -11%
OCC1(CN2CCCC2)CCN(C/C=C/c2ccccc2)CC1 | nt | 24% | nt | nt | nt | nt
COc1ccc(/C=C/C(=O)c2cc(F)ccc2OC(=O)c2ccccc2OC)cc1OC | 1.3µM* | -5% | 4.6µM* | 1µM* | -100* | 4.1µM*
CCc1ccc(C2=C(C)C(=NCC(=O)Nc3cccc(Cl)c3C)NS2(=O)=O)cc1 | nt | -37% | nt | nt | nt | nt
CCN(CC)CCN(C(=O)CCS(=O)(=O)c1ccccc1)c1nc2cc3c(cc2s1)OCO3 | ? | 0% | 12µM* | -23% | ? | 8.2µM*
CN(C)c1ccc(/C=C2/C(=O)Nc3ccccc32)cc1 | nt | 4% | ? | nt | nt | ?
COCOCCn1cc(CN2CCS(=O)(=O)N(Cc3ccc(-c4ccc(Cl)cc4)cc3)C(CC(C)C)C2=O)nn1 (stereo not drawn) | ? | -11% | 23µM* | ? | 5 | ?
COc1cc(CN(CCN(C)C)Cc2ccccc2)ccc1OCc1ccccc1 | 21µM* | ? | 23µM* | 23µM* | -63* | ?
COc1ccc2c(c1)C(CC(C)=O)N(c1ccc(-c3cccs3)cc1)C(c1ccsc1)=C2 (stereo not drawn) | -15% | 0% | 4.6µM* | -14% | -1 | 3.7µM*
Nc1ccccc1C(=O)NCCCN1CCN(c2cccc(Cl)c2)CC1 | -2% | i | -22% | 9% | ? | -14%
COc1cccc2c(Cl)c(CC=C(Cl)Cl)c(C)nc12 | -4% | -12% | -29% | -7% | -50* | -29%
CCN(Cc1ccccc1)S(=O)(=O)c1cc(C(=O)NC2CCCCCC2)ccc1OC | -1% | 18% | ? | -6% | -15 | 23µM*
Cc1cc(N=Cc2c(O)n(-c3ccc(C)c(C)c3)c(=O)c3ccccc23)no1 | nt | -24% | nt | nt | nt | nt
COc1ccc(NC(=O)Cc2c(C)c3c(O)cc(C)cc3oc2=O)c(OC)c1 | nt | 14% | nt | nt | nt | nt
O=c1cc(C(F)(F)F)[nH]c2ccc(C(F)(F)F)cc12 | ? | 0% | 0.73µM* | ? | ? | 7.3µM*
CCc1ccc2c(CN3CCc4cc(S(N)(=O)=O)ccc43)cc(=O)oc2c1 | nt | 14µM* | nt | nt | nt | nt

Screening results as filed in PubChem.
